Results from PubChem BioAssay.
Entries with a potency or affinity are not part of this list. Calls of active or inactive are those of the source. The rule behind the calls is not given here.

How the values were obtained:
[1] = A549 cell cytotoxicity, dose response, cytotoxicity control, plate reader, cherry-pick, antagonist series (AID 743412)
[2] = HepG2 cell cytotoxicity, dose response, cytotoxicity control, plate reader, cherry-pick, antagonist series (AID 743416)
[3] = target: Melanocortin receptor 4 (Homo sapiens) (UniProt P32245); assay: MC4R antagonists, dose response, counter-screen for LGR2 antagonist project, cell-based, plate reader, cherry pick (AID 743444)

O=C(Nc1ccc(Cl)c(S(=O)(=O)N2CCOCC2)c1)c1ccc2c(c1)OCCO2
outcome [1]: inactive
outcome [2]: inactive

Cc1ccc(C(=O)C2C(=O)C3CCC2C3)cc1 (stereo not given)
outcome [1]: inactive
outcome [2]: inactive

C=CCNC(=O)c1c(Cl)nc(C)c([N+](=O)[O-])c1C
outcome [1]: inactive
outcome [2]: inactive

CC(C)(C)c1ccc(C(=O)NCCOc2ccccc2F)cc1
outcome [1]: inactive
outcome [2]: inactive

c1nc(CCO[C@H]2CCCCO2)cc2cc3c(cc12)OCO3
outcome [1]: inactive
outcome [2]: inactive

c1ccc(-n2cnnc2SCc2cn3cccnc3n2)cc1
outcome [1]: inactive
outcome [2]: inactive

FC(F)(F)c1cccc(CC2CN(Cc3ccccc3)Cc3ccccc3N2c2cc(Cl)cc(Cl)c2)c1 (stereo not given)
outcome [1]: inactive
outcome [2]: inactive

Cc1ccc2nc(NC(=O)CCCC(=O)O)sc2c1
outcome [1]: inactive
outcome [2]: inactive

COc1cc(NC(=O)c2cccc3c(-c4cnn(C)c4)coc23)cc(OC)c1OC
outcome [1]: inactive
outcome [2]: inactive

O=C(CN1C(=O)c2ccccc2S1(=O)=O)c1ccccc1F
outcome [1]: inactive
outcome [2]: inactive

Cc1ccc(-c2nc(-c3ccccn3)no2)cc1[N+](=O)[O-]
outcome [1]: inactive
outcome [2]: inactive

Cc1ccc(C(=O)n2nc(-n3cccc3)c3c(C)cc(C)nc32)cc1
outcome [1]: inactive
outcome [2]: inactive

Cc1cc(C(=O)COC(=O)c2cccn2C)c(C)n1Cc1ccco1
outcome [1]: inactive
outcome [2]: inactive

Cc1ccc2nc(-c3ccc(NC(=O)COC(=O)c4ccco4)cc3)sc2c1
outcome [1]: inactive
outcome [2]: inactive

O=C(c1cc(-c2ccc(Cl)cc2Cl)on1)N1CCCC1
outcome [1]: inactive
outcome [2]: inactive

CCCC(=O)N1CCCC(c2cc(C(=O)Nc3ccccc3)no2)C1 (stereo not given)
outcome [1]: inactive
outcome [2]: inactive

CN(C)c1ccc(C2NC(=O)c3ccccc3N2)cc1 (stereo not given)
outcome [1]: inactive
outcome [2]: inactive

CC(C)Nc1ncnc2c1cnn2-c1ccc(Cl)cc1
outcome [1]: inactive
outcome [2]: inactive

CC(C)Oc1ccc(CNC(=O)CC(c2ccccc2)c2cc(Cl)ccc2O)cc1 (stereo not given)
outcome [1]: inactive
outcome [2]: inactive

Cc1cc(C(=O)CN2C(=O)c3ccccc3S2(=O)=O)c(C)n1C(C)C
outcome [1]: inactive
outcome [2]: inactive

Cc1ccc(-c2cc(C(=O)N3CCOCC3)no2)cc1
outcome [1]: inactive
outcome [2]: inactive

Cc1ccc2nc(-c3ccc(NC(=O)C(C)Sc4nncs4)cc3)sc2c1 (stereo not given)
outcome [1]: inactive
outcome [2]: inactive

CCS(=O)(=O)N1Cc2ccccc2CC1C(=O)Nc1nc2ccccc2s1 (stereo not given)
outcome [1]: inactive
outcome [2]: inactive

O=C(O)c1cccc(Nc2ccnc(Nc3cccc(C(=O)O)c3)n2)c1
outcome [1]: inactive
outcome [2]: inactive

CCCCN(CCCNC(=O)c1ccc2c(c1)NC(=O)CN2C)c1ccccc1
outcome [1]: inactive
outcome [2]: inactive

COc1cccc(-c2cc(C(=O)N3CCCCCC3)no2)c1
outcome [1]: inactive
outcome [2]: inactive

CSc1ccc(NC(=O)Nc2cc(C)ccn2)cc1
outcome [1]: inactive
outcome [2]: inactive

COc1cc(SC)ccc1C(=O)Nc1ccc(Cl)cn1
outcome [1]: inactive
outcome [2]: inactive

Cc1ccc2nc(-c3ccc(NC(=O)c4cccnc4)cc3)oc2c1
outcome [1]: inactive
outcome [2]: inactive

COc1ccc(-c2noc(CCC(=O)N3CCN(c4ccc(Cl)cc4)CC3)n2)cc1
outcome [1]: inactive
outcome [2]: inactive
outcome [3]: inactive

O=C(C[C@H]1CC[C@H](NS(=O)(=O)c2cccc(F)c2)[C@@H](CO)O1)N1CCCCC1
outcome [1]: inactive
outcome [2]: inactive
outcome [3]: inactive

O=C(c1ccc(F)cc1)N1CC(=O)N2[C@@H](CO)[C@@H](c3ccc(C#CC4CCCC4)cc3)[C@@H]2C1
outcome [1]: inactive
outcome [2]: inactive
outcome [3]: inactive

CC(=O)Nc1cccc(-c2ccnc3c2CC(C(=O)NCc2cccnc2)O3)c1 (stereo not given)
outcome [1]: inactive
outcome [2]: inactive
outcome [3]: inactive

CO[C@H]1CN(C)C(=O)c2ccc(NC(=O)C3CC3)cc2OC[C@@H](C)N(C(=O)Cc2ccccn2)C[C@H]1C
outcome [1]: inactive
outcome [2]: inactive
outcome [3]: inactive

C[C@@H]1CN([C@@H](C)CO)C(=O)c2cc(NS(C)(=O)=O)ccc2O[C@@H](C)CCCCO[C@@H]1CN(C)Cc1ccc(C(F)(F)F)cc1
outcome [1]: inactive
outcome [2]: inactive
outcome [3]: inactive

COc1ccccc1C=NNC(=O)c1ccncc1
outcome [1]: inactive
outcome [2]: inactive
outcome [3]: inactive

O=C(Cc1ccccc1Cl)Nc1cccnc1
outcome [1]: inactive
outcome [2]: inactive
outcome [3]: inactive

C[C@@H]1CN([C@@H](C)CO)C(=O)c2cccc(NC(=O)Nc3ccc(C(F)(F)F)cc3)c2O[C@H]1CN(C)C(=O)Nc1cccc2ccccc12
outcome [1]: inactive
outcome [2]: inactive
outcome [3]: inactive

C[C@H](CO)N1C[C@H](C)[C@H](CN(C)Cc2ccccc2)Oc2c(NS(=O)(=O)c3cn(C)cn3)cccc2C1=O
outcome [1]: inactive
outcome [2]: inactive
outcome [3]: inactive

CCn1c(C)cc(C(=O)CN2C(=O)c3ccccc3S2(=O)=O)c1C
outcome [1]: inactive
outcome [2]: inactive

C[C@H](CO)N1C[C@H](C)[C@@H](CN(C)S(=O)(=O)c2cccs2)Oc2c(cccc2N(C)C)C1=O
outcome [1]: inactive
outcome [2]: inactive
outcome [3]: inactive

O=C(O)c1ccc(Nc2nc3c(s2)CCCC3)cc1
outcome [1]: inactive
outcome [2]: inactive

Cc1c(NC(=O)c2cccc(NC(=O)COc3ccccc3C#N)c2)c(=O)n(-c2ccccc2)n1C
outcome [1]: inactive
outcome [2]: inactive

Cc1cc(C(=O)Nc2ccc(N3CCCCC3)cc2)no1
outcome [1]: inactive
outcome [2]: inactive

O=C(O)c1ccc(N/N=C/c2ccc3ncccc3c2)cc1
outcome [1]: inactive
outcome [2]: inactive

Cc1ccnc(NC(=O)c2cccc(S(=O)(=O)N3CCN(c4ccccc4)CC3)c2)c1
outcome [1]: inactive
outcome [2]: inactive

COCCn1c(C)cc(C(=O)CSc2nnnn2C2CCCC2)c1C
outcome [1]: inactive
outcome [2]: inactive
